According to PubChem BioAssay (Tox21):
Records with an inconclusive call do not appear. Activity calls are given as the source filed them. Unless noted, the call rests on the fitted dose curve; in most records, active means well fitted curve in the direction sought with a large enough effect in the repeat runs; inconclusive means weak or mixed curves; inactive means no such curve, though single readings can be large; an effect the other way counts as inactive or inconclusive.

Key:
[1] = A CellTox Green Cytotoxicity Assay to monitor cytotoxicity in HepG2 cells - 8 hour (AID 1224890); further: nearly all actives have a fitted effect of over 45% in size
In short: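 Real-time, homogeneous cytotoxicity readout: dead-cell DNA staining by CellTox Green in HepG2 monolayers, fluorescence measured at timed intervals up to 40 h of continuous compound exposure.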

[2] = qHTS assay to identify small molecule antagonists of the estrogen receptor alpha (ER-alpha) signaling pathway using the BG1 cell line in the presence of 0.1 nM 17-beta-estradiol - cell viability counter screen (AID 1259241); further: nearly all actives have a fitted effect of over 40% in size
In short: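 Cytotoxicity counter-screen: live-cell protease activity measured by fluorescence (30 min reagent step) in the same wells. Cells were VM7Luc4E2 with endogenous ER-alpha and ERE-driven luciferase, treated 22 hr at 37C alongside 0.1 nM 17beta-estradiol final.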

[3] = qHTS assay to identify small molecule antagonists of the androgen receptor (AR) signaling pathway using the MDA cell line in the presence of 0.5 nM R1881 - cell viability counter screen (AID 1259242); further: nearly all actives have a fitted effect of over 45% in size
In short: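 Cytotoxicity toward MDA-kb2 cells is measured by CellTiter-Fluor live-cell protease fluorescence after 16 hr compound exposure at 37C in the presence of 0.5 nM R1881 stimulator.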

[4] = molecular target: Estrogen receptor (Homo sapiens) (UniProt P03372); experiment: qHTS assay to identify small molecule antagonists of the estrogen receptor alpha (ER-alpha) signaling pathway using the BG1 cell line in the presence of 0.1 nM 17-beta-estradiol (AID 1259244); further: nearly all actives have a fitted effect of over 50% in size
Chain of Estrogen receptor (Homo sapiens) (P03372 whole entry, looked up): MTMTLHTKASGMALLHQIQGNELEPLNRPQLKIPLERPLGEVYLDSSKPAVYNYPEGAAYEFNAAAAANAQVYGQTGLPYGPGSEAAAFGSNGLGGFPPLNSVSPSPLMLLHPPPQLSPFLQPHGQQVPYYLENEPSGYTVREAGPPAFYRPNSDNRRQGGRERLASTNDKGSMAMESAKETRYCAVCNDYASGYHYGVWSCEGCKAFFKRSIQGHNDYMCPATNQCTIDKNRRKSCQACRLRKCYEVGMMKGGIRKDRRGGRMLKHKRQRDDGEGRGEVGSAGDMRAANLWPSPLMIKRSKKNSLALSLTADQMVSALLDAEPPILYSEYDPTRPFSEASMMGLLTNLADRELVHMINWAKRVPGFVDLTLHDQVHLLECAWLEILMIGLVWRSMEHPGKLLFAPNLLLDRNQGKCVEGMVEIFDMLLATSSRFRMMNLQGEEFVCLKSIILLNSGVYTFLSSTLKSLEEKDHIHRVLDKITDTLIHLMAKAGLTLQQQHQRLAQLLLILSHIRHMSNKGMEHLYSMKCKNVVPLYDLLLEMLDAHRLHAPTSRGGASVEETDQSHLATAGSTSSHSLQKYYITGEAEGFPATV
In short: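 After 5 days in hormone-depleted medium (charcoal-stripped serum, no phenol red), VM7Luc4E2 cells were seeded, incubated 24 h, then co-treated with compound and 0.1 nM (final) estradiol for 22 h before luminescence detection.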

[5] = qHTS assay to identify small molecule phospholipidosis (PLD) inducers (AID 1259344; active means well fitted curve in the direction sought with a large enough effect; an effect the other way counts as inactive or inconclusive)
In short: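 Quantitative HTS in HepG2: compound plus LipidTOX Red dye for 24 h, paraformaldehyde fixation with Hoechst 33342, widefield high-content imaging; amiodarone as positive and DMSO as negative control.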

[6] = qHTS assay to identify small molecule HDAC inhibitors (AID 1259364); further: top concentration of the series differs between compounds; nearly all actives have a fitted effect of over 45% in size
In short: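 Homogeneous cell-based luminescent assay of endogenous class I/II HDAC activity; HCT-116 cells, 2 h compound exposure, 30 min HDAC-Glo development at RT.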

[7] = qHTS assay to identify small molecule HDAC inhibitors - cell viability counter screen (AID 1259365); further: series mostly up to about 92 µM; nearly all actives have a fitted effect of over 50% in size
In short: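 CellTiter-Glo luminescence (30 min, room temperature) reported viability after a 2 h compound exposure at 37 C. Cells: wild-type HCT-116, 1,500 per well, seeded the night before.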

[8] = qHTS assay to identify small molecule agonists of the sonic hedgehog signaling (Shh) pathway - cell viability counter screen (AID 1259366); further: nearly all actives have a fitted effect of over 50% in size
In short: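 Cytotoxicity counter screen: CellTiter-Fluor reagent added after 23 h compound exposure, then 1 h at 37C and fluorescence read. Cells were 3T3 Gli1-Luc, seeded 2,000 per well and dosed 4 h post-plating.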

[9] = qHTS assay to identify small molecule antagonists of the sonic hedgehog signaling (Shh) pathway - cell viability counter screen (AID 1259367); further: nearly all actives have a fitted effect of over 55% in size
In short: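 Seed 3T3 Gli1-Luc cells at 2,000 per well; incubate 4 hr; add compound in DMSO, then conditioned medium; incubate at 37C with 5% CO2; add CellTiter-Fluor after 23 hr; read fluorescence 1 hr later.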

[10] = qHTS assay to identify small molecule agonists of the sonic hedgehog signaling (Shh) pathway (AID 1259368; calls by dose curve;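 further: NIH/3T3-derived 3T3Gli1-Luc cells carrying a stable Gli1-driven firefly luciferase reporter; series mostly up to about 92 µM; nearly all actives have a fitted effect of over 15% in size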)
In short: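 Steps: seed 3T3 Gli1-Luc cells, incubate 4 hr at 37 C, pin-transfer compounds in DMSO alongside a positive control, incubate 24 hr, add luciferase detection reagent, wait 30 min at room temperature, read luminescence.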

[11] = qHTS assay to identify small molecule antagonists of the sonic hedgehog signaling (Shh) pathway (AID 1259369; calls by dose curve; further: nearly all actives have a fitted effect of over 45% in size)
In short: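 Inhibition of Shh signalling is measured as reduced Gli1-response-element firefly luciferase output in an NIH/3T3-derived stable reporter clone stimulated with conditioned medium for 24hr.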

[12] = qHTS assay to identify small molecule agonists of the androgen receptor (AR) signaling pathway in the presence of an antagonist - cell viability counter screen (AID 1259379);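 further: MDA-kb2 human breast cancer cells carrying an MMTV luciferase reporter; series mostly up to about 92 µM; nearly all actives have a fitted effect of over 25% in size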
In short: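 Fluorescence from CellTiter-Fluor, added after 15 hr and read 1 hr later, gave cell viability. Cells were MDA-kb2 exposed to compounds (15 concentrations) in the presence of 3.0uM nilutamide at 37C, 0% CO2.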

[13] = qHTS assay to identify small molecule agonists of the estrogen receptor beta (ER-beta) signaling pathway - cell viability counter screen (AID 1259380); further: nearly all actives have a fitted effect of over 30% in size
In short: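 Same-well viability counter screen. Cells: ER-beta-UAS-bla HEK293T, plated 6 hr before compound, in 2% charcoal-stripped FBS. Compound exposure 16 hr, 37C; viability by CellTiter-Glo luminescence after 30 min at room temperature.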

[14] = qHTS assay to identify small molecule antagonists of the estrogen receptor beta (ER-beta) signaling pathway - cell viability counter screen (AID 1259382); further: series mostly up to about 92 µM; nearly all actives have a fitted effect of over 55% in size
In short: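 Following a 6 hr plating period, HEK293T cells carrying a UAS-driven beta-lactamase reporter under ER-beta control received compounds and 1nM E2 (final). After 16 hr at 37C and 2 hr substrate loading, CellTiter-Glo luminescence indicated viability.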

[15] = molecular target: Estrogen receptor (Homo sapiens) (UniProt P03372); experiment: qHTS assay to identify small molecule agonists of the estrogen receptor alpha (ER-alpha) signaling pathway in the presence of an antagonist (AID 1259383; calls by dose curve; further: top concentration of the series differs between compounds; nearly all actives have a fitted effect of over 15% in size)
In short: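 Cells are hormone-deprived for 5 days (charcoal-stripped FBS, no phenol red), plated for 24hr, spiked with 10.0nM ICI-182,780, then dosed at 15 concentrations. After 22hr at 37C, ONE-Glo luminescence reports ERE-luciferase activity.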

[16] = qHTS assay to identify small molecule agonists or antagonists of the thyroid stimulating hormone receptor (TSHR) signaling pathway - wild type cell line counter screen (AID 1259384; calls by dose curve)
In short: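 Wild-type Hek293 cells, 800/well, 18 h at 37C, then compound with Ro20-1724 for 30 min RT. cAMP by HTRF (cAMP-d2/anti-cAMP cryptate), 1 h RT, fluorescence read. 15 concentrations, triplicates.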

[17] = molecular target: Estrogen receptor beta (Homo sapiens) (UniProt Q92731); experiment: qHTS assay to identify small molecule agonists of the estrogen receptor beta (ER-beta) signaling pathway (AID 1259377; active means well fitted activation curve with a large enough effect in the signal ratio in the repeat runs, not every such curve was filed as active; the % refers to the signal ratio)
Chain of Estrogen receptor beta (Homo sapiens) (Q92731 whole entry, looked up): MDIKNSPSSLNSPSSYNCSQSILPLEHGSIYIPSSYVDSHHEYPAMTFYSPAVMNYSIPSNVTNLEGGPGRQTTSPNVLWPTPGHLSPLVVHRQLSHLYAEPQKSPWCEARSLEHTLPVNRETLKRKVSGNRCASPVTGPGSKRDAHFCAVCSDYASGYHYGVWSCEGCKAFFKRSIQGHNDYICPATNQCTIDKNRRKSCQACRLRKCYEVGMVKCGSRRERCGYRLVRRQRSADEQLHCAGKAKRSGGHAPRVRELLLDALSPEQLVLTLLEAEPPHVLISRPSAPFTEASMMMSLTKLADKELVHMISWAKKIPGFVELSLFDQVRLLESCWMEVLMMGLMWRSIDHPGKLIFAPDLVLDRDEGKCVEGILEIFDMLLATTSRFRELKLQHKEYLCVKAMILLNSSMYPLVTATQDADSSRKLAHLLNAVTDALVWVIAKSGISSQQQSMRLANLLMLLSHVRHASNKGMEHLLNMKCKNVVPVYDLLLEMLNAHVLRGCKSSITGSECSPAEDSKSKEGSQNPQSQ
In short: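 Ratiometric beta-lactamase FRET read-out came after 2 h substrate loading at room temperature. It followed 16 h compound treatment at 37C of GripTite HEK293T cells carrying a UAS-bla reporter, plated in 2% charcoal-stripped FBS medium.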

[18] = molecular target: Estrogen receptor beta (Homo sapiens) (UniProt Q92731); experiment: qHTS assay to identify small molecule antagonists of the estrogen receptor beta (ER-beta) signaling pathway (AID 1259378; active means well fitted inhibition curve with a large enough effect in the signal ratio in the repeat runs, not every such curve was filed as active; the % refers to the signal ratio)
In short: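 ER-beta-UAS-bla HEK293T cells in 2% charcoal-stripped FBS medium treated with compound plus 1nM final 17-beta-estradiol for 16 hr at 37C. Beta-lactamase reporter read by FRET substrate fluorescence after 2 hours at room temperature.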
On the % scale 0 is the no-effect control and ±100 the full control effect.

NS(=O)(=O)c1cc(C(=O)O)cc(N2CCCC2)c1Oc1ccccc1
inactive: Potency [1] | outcome [2] | Potency [3] | outcome [4] | Potency [5] | Potency [6] | outcome [7] | Potency [8] | Potency [9] | outcome [10] | Potency [11] | Potency [12] | Potency [13] | Potency [14] | Potency [15] | outcome [16]

COc1c(N2C[C@@H]3CCCN[C@@H]3C2)c(F)cc2c(=O)c(C(=O)O)cn(C3CC3)c12
inactive: Potency [1] | outcome [2] | Potency [3] | outcome [4] | Potency [5] | Potency [6] | outcome [7] | Potency [8] | Potency [9] | Potency [11] | outcome [17] | Potency [12] | Potency [13] | Potency [15]

Cc1c(NC(C)C)c(=O)n(-c2ccccc2)n1C
inactive: Potency [1] | outcome [2] | Potency [3] | outcome [4] | Potency [5] | Potency [6] | outcome [7] | Potency [8] | Potency [9] | outcome [10] | Potency [11] | outcome [17] | outcome [18] | Potency [12] | Potency [13] | Potency [14] | Potency [15] | outcome [16]

CC(C(=O)O)c1ccc(CC2CCCC2=O)cc1 (centres undefined)
inactive: Potency [1] | outcome [2] | Potency [3] | outcome [4] | Potency [5] | Potency [6] | outcome [7] | Potency [8] | Potency [9] | outcome [10] | Potency [11] | outcome [17] | outcome [18] | Potency [12] | Potency [13] | Potency [14] | Potency [15] | outcome [16]

CC(C)c1cc2c(cc1S(=O)(=O)O)[C@@]1(C)CCC[C@@](C)(C(=O)O)[C@@H]1CC2
inactive: Potency [1] | outcome [2] | Potency [3] | outcome [4] | Potency [5] | Potency [6] | outcome [7] | Potency [8] | Potency [9] | outcome [10] | outcome [17] | outcome [18] | Potency [12] | Potency [13] | Potency [14] | Potency [15] | outcome [16]

Cc1nc2c([nH]1)c(=O)n(C)c(=O)n2Cc1ccco1
inactive: Potency [1] | outcome [2] | Potency [3] | outcome [4] | Potency [5] | Potency [6] | outcome [7] | Potency [8] | Potency [9] | outcome [10] | outcome [17] | outcome [18] | Potency [12] | Potency [13] | Potency [15]

C[C@](N)(Cc1ccc(O)cc1)C(=O)O
inactive: cytotoxicity increase [1] -1.36% [at 6.97 µM] | activity change, negative = cytotoxicity [2] 0.275% [at 8.39 µM] | viability change, negative = cytotoxic [3] 2.64% [at 8.39 µM] | activity change, negative = inhibition [4] -5.6% [at 8.39 µM] | Potency [5] | activity change, negative = inhibition [6] -0.294% [at 8.39 µM] | activity change, negative = cytotoxicity [7] -1.98% [at 8.39 µM] | viability change, negative = cytotoxic [8] 4.48% [at 8.39 µM] | viability change, negative = cytotoxic [9] 4.1% [at 8.39 µM] | activity change [10] -0.726% [at 8.39 µM] | activity change, negative = cytotoxicity [12] -1.36% [at 8.39 µM] | activity change, negative = cytotoxicity [13] 14.6% [at 8.39 µM] | activity change, negative = cytotoxicity [14] 4.19% [at 8.39 µM] | activation [15] 1.12% [at 8.39 µM] | cAMP activity change [16] 3.57% [at 8.39 µM]

Nc1ccc(S(=O)(=O)Nc2ccnn2-c2ccccc2)cc1
inactive: cytotoxicity increase [1] 0.943% [at 15.8 µM] | activity change, negative = cytotoxicity [2] 0.0467% [at 19 µM] | viability change, negative = cytotoxic [3] 0.287% [at 19 µM] | activity change, negative = inhibition [4] 0.724% [at 19 µM] | Potency [5] | activity change, negative = inhibition [6] -2.22% [at 19 µM] | activity change, negative = cytotoxicity [7] 2.68% [at 19 µM] | viability change, negative = cytotoxic [8] 10.6% [at 19 µM] | Potency [9] | activity change [10] -1.14% [at 18.9 µM] | Potency [11] | activity, negative = inhibition [18] 0.746% [at 19 µM] | activity change, negative = cytotoxicity [12] -0.249% [at 19 µM] | activity change, negative = cytotoxicity [13] 9.8% [at 19 µM] | activity change, negative = cytotoxicity [14] 5.67% [at 19 µM] | activation [15] -0.0289% [at 19 µM]
